Experimental data published in PubChem BioAssay (NCATS).

Target: Lysosomal acid glucosylceramidase (Homo sapiens) (UniProt P04062)
Assay: Glucocerebrosidase-p2 (AID 348)
Conditions: purified GBA, blue fluorogenic substrate, 40 min; in the data active = potency below about 10 µM; inactive = the rest
Method in brief: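 Normal human glucocerebrosidase (0.2 nM) with blue fluorogenic substrate (80 uM final) in citrate/phosphate pH 5.9 with 10mM sodium taurocholate, 0.01% tween-20; 40 min RT, NaOH/glycine stop; fluorescence Ex 365/Em 440; AC50 from a titration from 0.6 nM upwards.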
Potency is the fitted concentration of half-maximal effect.

Sequence of Lysosomal acid glucosylceramidase (Homo sapiens) (P04062 whole entry, looked up): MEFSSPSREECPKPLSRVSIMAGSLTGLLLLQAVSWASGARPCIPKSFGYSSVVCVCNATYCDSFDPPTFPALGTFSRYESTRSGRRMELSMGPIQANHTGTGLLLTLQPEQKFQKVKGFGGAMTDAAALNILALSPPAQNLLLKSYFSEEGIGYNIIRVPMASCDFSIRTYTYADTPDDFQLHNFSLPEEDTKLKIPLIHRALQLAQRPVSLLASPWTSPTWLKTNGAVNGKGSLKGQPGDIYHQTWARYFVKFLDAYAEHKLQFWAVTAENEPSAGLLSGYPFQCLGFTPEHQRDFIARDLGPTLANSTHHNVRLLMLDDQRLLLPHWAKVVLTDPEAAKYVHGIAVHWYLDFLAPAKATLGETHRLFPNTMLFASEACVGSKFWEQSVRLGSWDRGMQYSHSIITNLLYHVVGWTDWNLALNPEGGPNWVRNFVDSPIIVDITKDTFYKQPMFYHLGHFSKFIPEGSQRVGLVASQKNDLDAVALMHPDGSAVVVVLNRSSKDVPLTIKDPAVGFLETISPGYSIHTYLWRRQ

Potency, inactive:
Cc1cccc(CNc2cc(-c3c(C)noc3C)ncn2)c1 > 11.4 µM, COc1ccc(-n2c(=O)cnc3cnc(N(C)C)nc32)cc1 > 11.4 µM, COc1cccc(Nc2ncc3nc(C)c(=O)n(C4CC4)c3n2)c1 > 11.4 µM, COc1ccc2[nH]cc(CCNc3ncnc4ccc(-c5cccnc5)cc34)c2c1 > 11.4 µM, CNc1ncnc2ccc(-c3ccccc3CN(C)C)cc12 > 11.4 µM, COCCn1c(=O)c(C)nc2cnc(Oc3ccc(OC)cc3)nc21 > 11.4 µM, CN(C)C(=O)c1ccc(-c2cc(Nc3ccccc3)ncn2)cc1 > 11.4 µM, COCCNc1ncnc2ccc(-c3ccoc3)cc12 > 11.4 µM, COc1cccc(Cn2c(=O)cnc3cncnc32)c1 > 11.4 µM, COc1ccc(-c2nc3cnc(Oc4cccc(Cl)c4)nc3n(C3CC3)c2=O)cc1 > 11.4 µM
